Assay outcomes from PubChem.
NADH enzymes: blocks coupling enzymes of NAD/NADH assays; IC50, µM (doses to about 10 µM), for the others: at the top dose inhibition; coupled PK/LDH NADH assays, four targets; 65,000 tested, 0.02% active;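 active = single-dose screening hits from any of four coupled enzyme assays that gave an IC50 when retested across doses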;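 also: the DPM-DC format reads NADH fluorescence rather than 340 nm absorbance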
Spn DPM-DC inh: inhibitors of Streptococcus pneumoniae diphosphomevalonate decarboxylase; AID 556; purified DPM-DC, PK/LDH coupled NADH fluorescence; calls only at 10 µM; 65,000 tested, 0.49% active;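 active = the 320 compounds with the highest percent inhibition in the single-dose primary screen, excluding strongly autofluorescent ones, cut at about 32% in these data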;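 also: kinetic rate of NADH fluorescence loss reporting ADP formed by the decarboxylase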
PMK inhibit: inhibitors of Streptococcus pneumoniae phosphomevalonate kinase. purified PMK, PK/LDH-coupled NADH absorbance 340 nm. inhibition, % at 10 µM. 65,000 tested, 0.49% active. AID 539;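 active = top-ranked compounds by inhibition in the single 10 µM screen, taking a fixed number of the strongest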;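 also: 0% = full reaction with DMSO carrier and 100% = background rate without enzyme reaction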
Abs 340nm: compounds absorbing at 340 nm. compound absorbance at 340 nm, fold over control. fold change at 10 µM. 65,000 tested, under 10 active. AID 708;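 active = at 10 µM dose, initial 340 nm absorbance at least 2 fold that of control wells; inactive = change under 2 fold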;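 also: initial absorbance extrapolated from kinetic A340 decline of NADH oxidation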
Spn MK inh: inhibitors of Streptococcus pneumoniae mevalonate kinase; purified MK, PK/LDH-coupled NADH absorbance 340 nm; inhibition, % at 10 µM; 65,000 tested, 0.48% active; AID 555;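 active = ranked among the strongest by inhibition in the single 10 µM screen, a fixed top-ranked set picked for dose follow-up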
Fluor 339 460: intrinsic fluorescence of library compounds, ex339/em460 – biochemical, MLSMR library, data from DPM-DC assay, artefact control, profiling panel; fluorescence fold increase at 10 µM; compound autofluorescence, ex339/em460 nm, NADH buffer; stronger effect = higher value; 1 = no-compound wells, NADH background; AID 709; 65,000 tested, 5.5% active;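 active = at 10 µM, mean starting fluorescence two-fold or more over control wells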;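 also: signal is the first read of a kinetic run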
Starred values were filed as active, the others as inactive; i = inactive; . = no result given; + = active, no number; [ ] = remark or other dose. An excerpt weighted towards active compounds, which were near 6.3% of everything screened.

SMILES | NADH enzymes | Spn DPM-DC inh | PMK inhibit | Abs 340nm | Spn MK inh | Fluor 339 460
CC12CN3CC(C)(CN(C1)C31CCSCC1)C2=O | 7% | i | 16 | 0.99 | 5 | 1.1
CCCCP(=O)(O)c1ccccc1 | 4% | i | 7 | 1 | 5 | 1.1
Clc1ccc(COC(Cn2ccnc2)c2ccc(Cl)cc2Cl)c(Cl)c1 (configuration not stated) | 5% | i | 9 | 0.97 | 9 | 0.99
CCCCCCn1c(N)c(C(=O)NCCN2CCOCC2)c2nc3ccccc3nc21 | 8% | . | 4 | 0.99 | 12 | 3.9*
C1CNC2NCCNC2N1 (configuration not stated) | 4% | i | 12 | 1 | 0 | 1.1
COc1cc(C)c(CN2CCN(c3ccccc3)CC2)cc1C | 19% | i | 8 | 1.1 | 49* | 1.1
COc1ccc(CN2CCN(C(=O)Cc3ccccc3)CC2)c(OC)c1 | 7% | i | 0 | 1 | 52* | 1
O=C(Cn1c(=O)c(C(F)(F)F)nc2ccccc21)N1CCC2(CC1)OCCO2 | 12% | i | 15 | 1.1 | 0 | 2*
CCOc1ccc(-c2cc(C(=O)N3CCC4(CC3)OCCO4)c3ccccc3n2)cc1 | 5% | . | 9 | 1.1 | 0 | 5.2*
CNCCc1nc(N)n[nH]1 | 3% | i | 1 | 1 | 9 | 1.1
CN1CCN(c2nccc3c2ncn3C)CC1 | 8% | i | 17 | 1 | 6 | 1.1
OC1(CN2CCOCC2)C2CC3CC(C2)CC1C3 (configuration not stated) | 8% | i | 11 | 0.97 | 7 | 1.1
O=C(CSc1ccccc1)N1CCC2(CC1)OCCO2 | 8% | i | 10 | 1 | 9 | 1
COc1ccc(C2=NCC(=O)N(CC(=O)NCc3ccco3)c3sc4c(c32)CCCC4)cc1OC | 5% | i | 15 | 1 | 0 | 1
Oc1ccc(Br)cc1CN1CCN(c2ccccc2)CC1 | 1% | i | 0 | 1 | 3 | 1.1
CN=C(SCc1ccccc1)c1c(O)n(C)c(=O)n(C)c1=O | 5% | i | 10 | 1.1 | 6 | 1.1
CC(=O)c1c(C)n(CC2CCCO2)c2ccc(O)cc12 (configuration not stated) | 6% | i | 9 | 1.1 | 9 | 1.1
CN1CC=C2C(C#N)=C(N)C(C#N)(C#N)C(c3ccncc3)C2C1 (configuration not stated) | 4% | i | 0 | 1.1 | 0 | 2*
CN(C)[C@@H]1C(=O)C(C(N)=O)=C(O)[C@@]2(O)C(=O)C3=C(O)c4c(O)cccc4[C@@](C)(O)[C@H]3[C@H](O)[C@@H]12 | 125µM*[fluoresces] | +[fluoresces] | 4 | 1 | 9 | 2
Cc1cc(OCC(=O)O)c2c3c(c(=O)oc2c1)CCCC3 | 3% | . | 1 | 1 | 8 | 2.5*
Cc1nc2cc(-c3cccc(F)c3)nn2c(C)c1CCC(=O)N1CCC2(CC1)OCCO2 | 5% | i | 7 | 1 | 6 | 2.3*
CCCNC(=O)N1C2CCC1CC(O)(c1cccnc1)C2 (configuration not stated) | 6% | i | 12 | 0.98 | 5 | 1.1
O=C(c1ccc2nc3ccc(Cl)cc3c(=O)n2c1)N1CCC2(CC1)OCCO2 | 3% | . | 7 | 1.1 | 0 | 3.3*
CCCCNC(=O)c1c(N)n(CCCOC)c2nc3ccccc3nc12 | 1% | . | 0 | 1 | 3 | 2.4*
COc1cccc(-n2c(C)nc3ccccc3c2=O)c1 | 4% | i | 9 | 1 | 2 | 1.1
SMILES | NADH enzymes | Spn DPM-DC inh | PMK inhibit | Abs 340nm | Spn MK inh | Fluor 339 460
CC(C)OCCCNC(=O)c1c(N)n(Cc2cccs2)c2nc3ccccc3nc12 | 1% | . | 6 | 1 | 0 | 3*
O=c1[nH]c(=O)n(Cc2ccc(F)cc2)c(O)c1C=NCC1CCCO1 (configuration not stated) | 6% | i | 11 | 0.98 | 7 | 1.1
CCOC(=O)c1c(-c2ccc(OC)cc2)oc2ccc(OC(=O)N(C)C)cc12 | 6% | . | 11 | 1.1 | 1 | 3.8*
CCOC(=O)c1c(C)n(CCOC)c2ccc(O)cc12 | 1% | i | 2 | 1 | 0 | 1.1
CN1C[C@H](CNC(=O)OCc2ccccc2)C[C@@H]2c3cccc4c3c(cn4C)C[C@H]21 | 3% | i | 5 | 0.98 | 6 | 1.1
CC(c1ccc(F)cc1)n1cc(C(=O)NCc2ccc3c(c2)OCO3)nn1 (configuration not stated) | 2% | i | 0 | 1.1 | 5 | 1.1
O=c1c2ccccc2[se]n1-c1ccccc1 | 56µM* | + | 100* | 1.1 | 72* | 1.1
CCn1nc(-c2ccccc2)nc2c(=O)n(C)c(=O)nc1-2 | 33µM* | + | 11 | 0.8 | 11 | 0.67
CCCNC(=O)c1c(N)n(Cc2ccc3c(c2)OCO3)c2nc3ccccc3nc12 | 3% | . | 14 | 0.99 | 8 | 2.1*
O=C(c1cc(=O)[nH]c2ccc(Br)cc12)N1CCC2(CC1)OCCO2 | 10% | i | 11 | 1.1 | 17 | 1.3
Cc1cc(OCc2nn[nH]n2)c2c3c(c(=O)oc2c1)CCC3 | 9% | . | 13 | 1.1 | 5 | 3.9*
O=S1(=O)CC2(N3CCOCC3)CCCCCCC21 (configuration not stated) | 6% | i | 15 | 0.99 | 4 | 1.1
COCCCNC(=O)c1c(NC(=O)c2ccco2)n(Cc2ccccc2)c2nc3ccccc3nc12 | 9% | . | 11 | 1.1 | 7 | 3.8*
CCOC(=O)c1cc2c(cn1)[nH]c1ccccc12 | 6% | +[fluoresces] | 9 | 0.98 | 9 | 2.2*
CCCCCn1c(N)c(C(=O)NCCN2CCOCC2)c2nc3ccccc3nc21 | 6% | . | 7 | 1.1 | 4 | 2.1*
O=C(c1ccc(CS(=O)(=O)c2ccccc2)o1)N1CCC2(CC1)OCCO2 | 5% | i | 11 | 1 | 25 | 1.1
COc1cc2nc(CN3CC=C(c4ccccc4)CC3)[nH]c(=O)c2cc1OC | 6% | i | 18 | 0.99 | 0 | 1.2
CC[C@@H](CO)NC(=O)[C@@H]1C=C2c3cccc4c3c(cn4C)C[C@H]2N(C)C1 | 4% | . | 3 | 1 | 7 | 2.5*
Cc1cc(OCC(=O)NC2CCS(=O)(=O)C2)c2c3c(c(=O)oc2c1)CCC3 (configuration not stated) | 2% | . | 0 | 1.1 | 3 | 2.2*
COC(=O)c1c(N)n(Cc2ccc(OC)cc2)c2nc3ccccc3nc12 | 3% | . | 1 | 1.1 | 5 | 3.7*
O=C(CN1CCOCC1)c1ccc2cc[nH]c2c1 | 4% | . | 8 | 1.1 | 0 | 2.1*
Cc1cc(N2C(=O)C3CCCN3C2c2sccc2C)no1 (configuration not stated) | 6% | i | 13 | 1 | 4 | 1.1
COc1ccc(Cn2c(N)c(C(=O)NCc3ccco3)c3nc4ccccc4nc32)cc1OC | 7% | . | 6 | 1 | 7 | 3.7*
Nc1c(C(=O)OC2CCCCC2)c2nc3ccccc3nc2n1CC1CCCO1 (configuration not stated) | 10% | . | 10 | 1.1 | 9 | 3.6*
